# Bioassay records as filed in PubChem.
# Granule exo inh = blocks lytic granule exocytosis | TALL-104 LAMP-1 surface exposure, flow cytometry; cells stimulated with thapsigargin and PMA | inhibition, % at 10 µM | 360,000 tested, 0.66% active | AID 651702;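 active = inhibition above about 55%, limit read from the data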
# ABCB6 inh 2 = human ABCB6 transporter inhibition. Q9NP58. fluorescence ratio to DMSO, % at 10 µM. K562-ABCB6 porphyrin accumulation, flow cytometry, 1 h; active compounds read low. 360,000 tested, 0.19% active;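 active = fluorescence ratio to DMSO below 75%, the collection mean minus 3 SD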;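 also: signal is porphyrin accumulated inside mitochondria; 100% equals median channel fluorescence of DMSO control wells; lower ratio means ABCB6 inhibition with less porphyrin fluorescence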
# Target sequence (Q9NP58 whole entry, looked up): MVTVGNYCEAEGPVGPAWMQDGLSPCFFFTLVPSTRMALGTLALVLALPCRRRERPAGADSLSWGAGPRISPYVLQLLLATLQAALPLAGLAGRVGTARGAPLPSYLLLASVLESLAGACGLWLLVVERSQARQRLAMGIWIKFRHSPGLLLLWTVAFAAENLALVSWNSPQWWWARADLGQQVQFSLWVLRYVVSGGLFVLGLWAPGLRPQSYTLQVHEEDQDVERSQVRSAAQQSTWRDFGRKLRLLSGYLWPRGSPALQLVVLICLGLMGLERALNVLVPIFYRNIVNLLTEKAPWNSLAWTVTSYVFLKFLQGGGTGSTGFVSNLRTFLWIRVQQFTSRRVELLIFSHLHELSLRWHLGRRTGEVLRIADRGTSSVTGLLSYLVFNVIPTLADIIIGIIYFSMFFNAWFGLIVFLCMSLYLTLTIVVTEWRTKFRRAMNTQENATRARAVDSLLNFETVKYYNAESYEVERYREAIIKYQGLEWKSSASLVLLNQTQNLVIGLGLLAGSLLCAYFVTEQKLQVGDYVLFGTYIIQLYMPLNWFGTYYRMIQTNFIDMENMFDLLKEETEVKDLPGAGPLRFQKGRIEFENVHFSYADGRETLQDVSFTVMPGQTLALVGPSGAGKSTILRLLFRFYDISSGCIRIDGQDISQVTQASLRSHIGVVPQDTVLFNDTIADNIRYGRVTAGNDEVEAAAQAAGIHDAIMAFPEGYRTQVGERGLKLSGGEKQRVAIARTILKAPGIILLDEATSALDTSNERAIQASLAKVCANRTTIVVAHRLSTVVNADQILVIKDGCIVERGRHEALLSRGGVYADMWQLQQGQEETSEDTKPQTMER
# PG9 Ab binder = small molecules binding HIV-1 gp120 antibody PG9 | AID 624416 | 360,000 tested, 0.43% active | TR-FRET gp120-PG9 antibody binding | inhibition, % at 6.7 µM; in the data active = inhibition above about 8.5%
# rCAG binder = molecules binding r(CAG) RNA repeats | r(CAG) RNA repeat, TO-PRO-1 dye displacement fluorescence | 370,000 tested, 1.3% active | inhibition, % at 3 µM;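 active = inhibition above the plate cutoff, the mean of all test compounds on that plate plus 3 SD, cut at about 35% in these data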;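 also: 0% = DMSO alone and 100% = 100 µM mitoxantrone as full dye displacement; higher means more dye released from RNA so lower well fluorescence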
# PG9 bind confirm = PG9 antibody binding, confirmed; inhibition, % at 6.7 µM; TR-FRET PG9 antibody binding, biochemical; AID 651571; shares compounds with PG9 Ab binder; 1,500 tested, 90% active; in the data active = inhibition above about 9%
# PGV04 Ab binding = PGV04 control antibody binding, counter-screen; shares compounds with PG9 Ab binder; inhibition, % at 6.7 µM; TR-FRET PGV04 antibody-gp120 binding, biochemical; 1,500 tested, 95% active; AID 651604; in the data active = inhibition above about 9.5%
# PG9 bind DR = PG9 antibody binding, dose response; shares compounds with PG9 Ab binder; TR-FRET PG9 antibody-gp120 binding inhibition; IC50, µM; 95 tested, under 10 active; AID 651848; in the data active = IC50 below about 10 µM
# PGV04 DR counter = counter-screen for PG9 binders: binding to control antibody PGV04; shares compounds with PG9 Ab binder; TR-FRET binding to control antibody PGV04; IC50, µM; 95 tested, 20% active
# PG126 binding DR = counter-screen for PG9 binders: binding to control antibody PG126; shares compounds with PG9 Ab binder; TR-FRET binding to antibody PG126, counterscreen; IC50, µM; 95 tested, 20% active; AID 651939
# The depositor's hits bear a star; i = inactive; nt = no result shown. In the library only some 2.5% were active in any assay of this set; here they are far more common. Rule as the data show it, unless noted: active = IC50 below about 9 µM; inactive = the rest.
SMILES,Granule exo inh,ABCB6 inh 2,PG9 Ab binder,rCAG binder,PG9 bind confirm,PGV04 Ab binding,others
O=C(NCc1ccncc1)[C@@H]1CCCN1C(=O)[C@@H]1CCCN1C(=O)c1cccc2ccccc12,-10,98,0,2,nt,nt,
Cc1ccc(S(=O)(=O)Nc2cc(-c3ccccc3)nn2C)cc1,2,94,1,17,nt,nt,
CN(C)CCCN1C(=O)C(O)=C(C(=O)c2cc3ccccc3o2)C1c1ccccc1 (configuration not stated),-11,96,36*,-2,37*,55*,
S=c1[nH]nc(-c2ccco2)n1/N=C/c1cccc(Cl)c1,-6,93,1,10,nt,nt,
Cc1cc(NC(=O)CSc2nc(C(C)(C)C)nc3ccccc23)no1,2,102,36*,-1,44*,55*,
CCN1C(=O)/C(=C2\SC(=S)N(c3c(C)n(C)n(-c4ccccc4)c3=O)C2=O)c2ccccc21,-2,96,-3,4,nt,nt,
O=C1NC(=O)/C(=C\c2ccc(OCc3ccccc3)cc2)S1,-11,99,0,19,nt,nt,
CC(C)NC(=O)N[C@@H]1C[C@@H]2O[C@@H](CO)CC[C@@H]2O[C@@H]1CCc1ccc(-c2ccc(F)cc2)cc1,nt,nt,nt,3,nt,nt,
CCN(C[C@H]1N[C@@](C)(C(=O)OC)[C@H]2C(=O)N(Cc3ccccc3)C(=O)[C@@H]12)C(=O)c1ccc(C)cc1,0,87,0,-2,nt,nt,
O=C(O)C1CC=CCC1C(=O)N1CCN(c2nc(-c3ccccc3Cl)c3cc(Br)ccc3n2)CC1 (configuration not stated),7,98,13*,11,25*,41*,
Cc1sc2ncnc(Sc3ccccc3C(=O)O)c2c1C,0,99,31*,7,37*,46*,
Cc1cc2c(=Cc3ccc(N(C)C)cc3)c3ccccc3n2[n+]1C,5,i,-30,9,nt,nt,
N#Cc1cc2c(nc1SCC(=O)NCc1ccc3c(c1)OCO3)CCCCC2,0,93,14*,-1,17*,26*,
c1ccc(CCC2CCCCN2Cc2nc(C3CC3)no2)cc1 (configuration not stated),-1,108,-2,-9,nt,nt,
O=C(N/C(=C\c1ccc(Br)cc1)C(=O)N1CCOCC1)c1ccc([N+](=O)[O-])cc1,8,93,0,3,nt,nt,
N#Cc1ccc(Oc2ccc(S(=O)(=O)N3CCOCC3)cn2)cc1,-5,98,-9,-2,nt,nt,
CCc1nc(N)c(C#N)c(-c2cccc3ccccc23)c1C,-1,93,15*,-1,21*,29*,
O=C(Nc1ccc(N2C(=O)C3C4C=CC(C4)C3C2=O)cc1)Nc1nncs1 (configuration not stated),5,99,2,11,nt,nt,
O=[N+]([O-])c1ccc(Nc2nc(NCCO)nc(N3CCCC3)n2)cc1,7,104,-1,9,nt,nt,
CCC1(CC)Cc2ccccc2-c2[nH]c(=S)[nH]c(=O)c21,-4,102,17*,7,4,9,
O=C(NCc1cccnc1)c1ccccc1NS(=O)(=O)c1ccccc1,-8,103,11*,4,9.5*,19*,
O=C1c2cccc3cccc(c23)C(=O)N1OS(=O)(=O)c1ccccc1,-5,101,28*,0,28*,62*,
Cc1cc(NC(=O)CC2(CC(=O)O)CCCC2)n(C)n1,-5,98,-2,-5,nt,nt,
Cc1cc(C)c2nc(SCC(=O)N3CC(=O)Nc4ccccc43)c(C#N)cc2c1,18,97,13*,9,11*,24*,
COc1ccc(C(=O)CSc2nnc(-c3cc(C)on3)o2)cc1,0,97,19*,6,23*,49*,
SMILES,Granule exo inh,ABCB6 inh 2,PG9 Ab binder,rCAG binder,PG9 bind confirm,PGV04 Ab binding,others
COc1cc2cc(C(=O)N(C)Cc3ccccc3)[nH]c2cc1OC,-4,94,16*,-2,15*,22*,
Cc1csc(NC(=O)c2cc(C)nc3ccccc23)n1,-1,104,-2,0,nt,nt,
COc1ccc(C(C(=O)NC2CCCC2)N2CCc3ccccc32)cc1 (configuration not stated),0,114,12*,8,25*,34*,
COc1ccc(NC(=O)Cn2c(=O)n(-c3ccc(CC(=O)NCc4ccco4)cc3)c(=O)c3ccccc32)cc1,-2,96,1,6,nt,nt,
CCOC(=O)N1C(=O)C[C@](Sc2ccc(OC)cc2)(C(=O)N2CCCC2)[C@H]1c1ccc(OC)cc1,nt,nt,nt,2,nt,nt,
COc1cccc(CNC(=O)COC(=O)/C(C#N)=C/c2ccc(N(C)C)cc2)c1,-1,108,21*,4,36*,51*,
O=C(NCC(=O)N1CC=C(c2ccccc2)CC1)c1ccccc1Br,-2,97,-2,-3,nt,nt,
Cc1ccccc1C(=O)Nc1c(C(=O)N(CCN(C)C)Cc2ccco2)oc2ccccc12,9,98,0,-9,nt,nt,
O=C(NCCC1=CCCCC1)c1coc(=O)c(Br)c1,10,102,46*,-2,57*,64*,
Cc1cc2sc(C(=O)O)c(C)c2s1,-1,99,16*,-2,21*,28*,
[C-]#[N+][C@]12C(=O)[C@H](C=C(Cl)[C@@]1(C)C=C)C(C)(C)[C@H]1C(=O)N(C)c3cccc2c31,nt,nt,nt,2,nt,nt,
CCc1cccc(C)c1NC(=O)c1cc(=O)[nH]c2ccc(S(=O)(=O)N3CCOCC3)cc12,0,89,14*,2,18*,28*,
CCN(CC(=O)Nc1ccc(OC)cc1)CC(=O)Nc1cccc(S(=O)(=O)N2CCOCC2)c1,-4,101,-2,4,nt,nt,
O=C(CCc1ccccc1)Nc1nc2ccc(S(=O)(=O)N3CCOCC3)cc2s1,2,98,12*,7,22*,31*,
O=c1c(Br)c(Br)cnn1-c1ccccc1,12,75,13*,2,18*,28*,
CCn1c(=S)[nH]c2nc3c(cc2c1=O)CCCC3,-5,95,22*,2,10*,9.9*,PG9 bind DR=>67;PGV04 DR counter=i;PG126 binding DR=i
C[C@H]1COc2cc(Br)ccc2S(=O)(=O)N1Cc1cn(Cc2ccc(C(F)(F)F)cc2)nn1,nt,nt,nt,2,nt,nt,
O=C(NCC1CCCO1)c1ccc(N2CCCCC2)c([N+](=O)[O-])c1 (configuration not stated),-3,95,-3,-3,nt,nt,
CSc1ccc(C(=O)NC2CCSc3ccccc32)cc1 (configuration not stated),16,99,16*,2,11*,10*,PG9 bind DR=>67;PGV04 DR counter=i;PG126 binding DR=i
CCc1c(C(=O)O)[nH]c2ccc(Br)cc12,-3,88,14*,5,26*,27*,
Cc1ccc(S(=O)(=O)Nc2ccc3[nH]c(=O)[nH]c3c2)c(C)c1,1,99,1,-1,nt,nt,
